This is a sample that favours compounds with a hit; in the whole collection about 2% have one here.
ABHD5 PLIN5 PPI – ABHD5-PLIN5 interaction inhibitors, primary screen, cell lysate, split luciferase complementation, luminescence. Perilipin-5 (Homo sapiens) + 1-acylglycerol-3-phosphate O-acyltransferase ABHD5 (Homo …. Split G. princeps luciferase complementation, 4 h. inhibition, % at 4 µM. 0.78% of 360,000 active. AID 602281, 2012;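 active means inhibition above the mean inhibition across every tested compound plus 3 SD, cut at about 22% in these data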
TLR9-MyD88 block – inhibitors of TLR9-MyD88 association in cells, primary screen, cell-based, CHO, BLA complementation, fluorescence; Toll-like receptor 9 (Homo sapiens) + Myeloid differentiation primary response protein …; CCF4 FRET ratio; inhibition, % at 4.98 µM; 0.21% of 340,000 active;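 active means inhibition above the mean over all tested compounds plus 3 SD, cut at about 21% in these data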
NOD2 RIPK2 PPI – NOD2-RIPK2 binding disruptors in cells, primary screen, fluorescence, CHO cells, BLA complementation; Receptor-interacting serine/threonine-protein kinase 2 (Homo sapiens), O43353; CCF4 ratio; inhibition, % at 4.98 µM; 0.38% of 360,000 active; in the data active means inhibition above about 21%
Exocytosis inh – LAMP-1 surface exposure blockers, TALL-104 cells – cell-based, flow cytometry, MLPCN library, primary screen. TALL-104 LAMP-1 surface exposure; cells stimulated with thapsigargin and PMA. inhibition, % at 10 µM. 0.66% of 360,000 active. AID 651702, 2012;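 active means inhibition above about 55%, limit read from the data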
Beta2AR agonist – beta2AR agonists driving receptor internalization, primary screen, cell-based, FAP fluorogen, flow cytometry. Am2.2-beta2AR cells. 0.43% of 340,000 active. response, % (test concentration not listed). Beta-2 adrenergic receptor (Homo sapiens), P07550. AID 504454, 2011;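 active means response above a set limit, near 3 SD of response in nonfluorescent compounds, cut at about 42% in these data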
TLR4-MyD88 BLA – inhibitors of TLR4-MyD88 association in cells, primary screen, cell-based, HeLa CL3-4, BLA complementation, FRET ratio. Toll-like receptor 4 (Homo sapiens) + Myeloid differentiation primary response protein …. inhibition, % at 8.4 µM. 0.18% of 200,000 active. AID 861, 2007. HeLa CL3-4 TLR4/MyD88 BLA complementation; in the data active means inhibition above about 25%
ABHD5 PLIN5 conf – ABHD5-PLIN5 interaction inhibitors, confirmation, biochemical, luminescence | shares compounds with ABHD5 PLIN5 PPI | inhibition, % at 4 µM | 67% of 2,200 active; in the data active means inhibition above about 23%
HNF4 counter – HNF4 dimerization inhibitors, counter-screen for ABHD5-PLIN5 interaction inhibitor project, biochemical, split-luciferase complementation, luminescence; shares compounds with ABHD5 PLIN5 PPI; inhibition, % at 4 µM; 77% of 2,200 active; AID 651674, 2012;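 active means mean inhibition across replicate wells exceeding the computed hit threshold, cut at about 13% in these data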;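 further: light from luciferase halves that rejoin when HNF4 fusion proteins dimerize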
A number is an active result.

How did COc1ccc(CN(C)CC2CCCN(CCc3ccc(Cl)cc3)C2)cc1OC (configuration not stated) do in these assays?
ABHD5 PLIN5 PPI: inactive; TLR9-MyD88 block: inactive; NOD2 RIPK2 PPI: inactive; Exocytosis inh: inactive; Beta2AR agonist: inactive

How did Cn1nccc1-c1ccc(C(=O)NCc2ccc(Cl)cc2)c2occc12 do in these assays?
ABHD5 PLIN5 PPI: inactive; NOD2 RIPK2 PPI: inactive; Exocytosis inh: inactive

What do the screens show for `CC1=NN(c2ccccc2)C(=O)/C1=C\C=C1\N(C)c2ccccc2C1(C)C`?
ABHD5 PLIN5 PPI: inactive; TLR9-MyD88 block: inactive; NOD2 RIPK2 PPI: inactive; Exocytosis inh: inactive; Beta2AR agonist: inactive; TLR4-MyD88 BLA: inactive

What do the screens show for `Cc1cccc(NC(=O)c2ccc(-n3cncn3)c([N+](=O)[O-])c2)c1`?
ABHD5 PLIN5 PPI: inactive; TLR9-MyD88 block: inactive; NOD2 RIPK2 PPI: inactive; Exocytosis inh: inactive; Beta2AR agonist: inactive

How did CN(C)CCCNC(=O)c1cccc(-c2cnc3cccnn23)c1 do in these assays?
ABHD5 PLIN5 PPI: inactive; NOD2 RIPK2 PPI: inactive; Exocytosis inh: inactive

What do the screens show for `CC(=O)Nc1ccc(NC(=O)COC(=O)/C(=C/c2ccccc2)n2nnnc2C)cc1`?
ABHD5 PLIN5 PPI: 40; TLR9-MyD88 block: inactive; NOD2 RIPK2 PPI: inactive; Exocytosis inh: inactive; Beta2AR agonist: inactive; ABHD5 PLIN5 conf: 52; HNF4 counter: 51

What do the screens show for `CC1C(c2ccc3c(c2)OCO3)c2cc3c(cc2OC1N1CCOCC1)OCO3` (configuration not stated)?
ABHD5 PLIN5 PPI: inactive; TLR9-MyD88 block: inactive; NOD2 RIPK2 PPI: inactive; Exocytosis inh: inactive; Beta2AR agonist: inactive

Results for Cc1ccc2[nH]c(=O)c(CN(Cc3ccco3)S(=O)(=O)c3c(C)ccc4nsnc34)cc2c1 ?
ABHD5 PLIN5 PPI: 25; TLR9-MyD88 block: inactive; NOD2 RIPK2 PPI: inactive; Exocytosis inh: inactive; Beta2AR agonist: inactive; TLR4-MyD88 BLA: inactive; ABHD5 PLIN5 conf: 33; HNF4 counter: 43

How did COc1cccc(-c2nnn(CC(=O)N(C3CCCCC3)C3CCS(=O)(=O)C3)n2)c1 (configuration not stated) do in these assays?
ABHD5 PLIN5 PPI: inactive; TLR9-MyD88 block: inactive; NOD2 RIPK2 PPI: inactive; Exocytosis inh: inactive

What do the screens show for `Cc1ccc(C(=O)/C=C/c2ccc(F)cc2)o1`?
ABHD5 PLIN5 PPI: 42; TLR9-MyD88 block: inactive; NOD2 RIPK2 PPI: inactive; Exocytosis inh: inactive; Beta2AR agonist: inactive; TLR4-MyD88 BLA: inactive; ABHD5 PLIN5 conf: 62; HNF4 counter: 47

Results for Cc1nc(SCC(=O)N(C)Cc2ccco2)c2c(C)c(C)sc2n1 ?
ABHD5 PLIN5 PPI: 32; TLR9-MyD88 block: inactive; NOD2 RIPK2 PPI: inactive; Exocytosis inh: inactive; Beta2AR agonist: inactive; TLR4-MyD88 BLA: inactive; ABHD5 PLIN5 conf: inactive; HNF4 counter: 22

How did Cc1nnnn1/C(=C\c1ccccc1)C(=O)OCC(=O)NC1CCCCC1 do in these assays?
ABHD5 PLIN5 PPI: 25; TLR9-MyD88 block: inactive; NOD2 RIPK2 PPI: inactive; Exocytosis inh: inactive; Beta2AR agonist: inactive; ABHD5 PLIN5 conf: 55; HNF4 counter: 62

Results for CCOC(=O)C1(C)CCCN(C(=O)c2cccc3ccccc23)C1 (configuration not stated) ?
ABHD5 PLIN5 PPI: inactive; NOD2 RIPK2 PPI: inactive; Exocytosis inh: inactive

What do the screens show for `COc1ccc(S(=O)(=O)Nc2ccc3c(c2)C(=O)N([C@H](C)CO)C[C@H](C)[C@@H](CN(C)Cc2ccncc2)OCCCC[C@@H](C)O3)cc1`?
ABHD5 PLIN5 PPI: inactive; TLR9-MyD88 block: inactive; NOD2 RIPK2 PPI: inactive; Exocytosis inh: inactive

Results for CCCCN(C(=O)Cc1coc2cc(C)c(C)cc12)c1c(N)n(Cc2ccccc2)c(=O)[nH]c1=O ?
ABHD5 PLIN5 PPI: inactive; TLR9-MyD88 block: inactive; NOD2 RIPK2 PPI: inactive; Exocytosis inh: inactive; Beta2AR agonist: inactive

Results for CC[n+]1c(/C=C/c2ccc(N(C)C)cc2)ccc2ccccc21 ?
ABHD5 PLIN5 PPI: 29; TLR9-MyD88 block: inactive; NOD2 RIPK2 PPI: inactive; Exocytosis inh: inactive; Beta2AR agonist: inactive; TLR4-MyD88 BLA: inactive; ABHD5 PLIN5 conf: 27; HNF4 counter: 28

How did Cc1ccc(OCCNc2cc(N3CCN(CCO)CC3)ccc2[N+](=O)[O-])cc1C do in these assays?
ABHD5 PLIN5 PPI: 31; TLR9-MyD88 block: inactive; NOD2 RIPK2 PPI: inactive; Exocytosis inh: inactive; Beta2AR agonist: inactive; TLR4-MyD88 BLA: inactive; ABHD5 PLIN5 conf: inactive; HNF4 counter: 14

Results for COC(=O)[C@@]12C[C@@H](CC(=O)NCCCN3CCCC3=O)C(=O)N(CCc3ccc(OC)c(OC)c3)C1=CCC(C)(C)C2 ?
ABHD5 PLIN5 PPI: inactive; NOD2 RIPK2 PPI: inactive; Exocytosis inh: inactive

How did CCOC(=O)Cc1csc(NC(=O)Nc2ccc(OC(F)(F)F)cc2)n1 do in these assays?
ABHD5 PLIN5 PPI: inactive; TLR9-MyD88 block: inactive; NOD2 RIPK2 PPI: inactive; Exocytosis inh: inactive; Beta2AR agonist: inactive

Results for CCN(CC)CCN(CC(=O)Nc1c(C)cc(C)cc1C)C(=O)c1ccccc1 ?
ABHD5 PLIN5 PPI: 24; TLR9-MyD88 block: inactive; NOD2 RIPK2 PPI: inactive; Exocytosis inh: inactive; Beta2AR agonist: inactive; ABHD5 PLIN5 conf: 33; HNF4 counter: inactive

Results for CC1=NN(c2ccccc2)C(=O)/C1=C\C=C1/N(C)c2ccccc2C1(C)C ?
ABHD5 PLIN5 PPI: 25.8; TLR9-MyD88 block: inactive; NOD2 RIPK2 PPI: inactive; Exocytosis inh: inactive; Beta2AR agonist: inactive; TLR4-MyD88 BLA: inactive; ABHD5 PLIN5 conf: inactive; HNF4 counter: 23.1

How did Cc1ccc(S(=O)(=O)N2CC3C(=O)C[C@@H](c4ccccc4)N(S(=O)(=O)c4ccccc4Cl)C3CC2c2ccccc2)cc1 (some centres not stated) do in these assays?
ABHD5 PLIN5 PPI: inactive; NOD2 RIPK2 PPI: inactive; Exocytosis inh: inactive

How did C=CCNC(=O)/C(C#N)=C/c1c(C)nn(-c2ccc(Cl)cc2)c1Cl do in these assays?
ABHD5 PLIN5 PPI: 34; TLR9-MyD88 block: inactive; NOD2 RIPK2 PPI: inactive; Exocytosis inh: inactive; Beta2AR agonist: inactive; TLR4-MyD88 BLA: inactive; ABHD5 PLIN5 conf: 41; HNF4 counter: 45

How did O=C(/C=C/c1cccc([N+](=O)[O-])c1)Nc1cccc(NC(=O)c2ccco2)c1 do in these assays?
ABHD5 PLIN5 PPI: inactive; TLR9-MyD88 block: inactive; NOD2 RIPK2 PPI: inactive; Exocytosis inh: inactive; Beta2AR agonist: inactive; TLR4-MyD88 BLA: inactive

Results for O=C(CCl)N(C/C=C/c1ccccc1)c1ccc2c(c1)OCCO2 ?
ABHD5 PLIN5 PPI: 25; TLR9-MyD88 block: inactive; NOD2 RIPK2 PPI: inactive; Exocytosis inh: inactive; Beta2AR agonist: inactive; TLR4-MyD88 BLA: inactive; ABHD5 PLIN5 conf: 24; HNF4 counter: 29

How did N#Cc1ccc(CN2CCN(C(=O)C3CC(=O)N(c4ccc5c(c4)OCCO5)C3)CC2)cc1 (configuration not stated) do in these assays?
ABHD5 PLIN5 PPI: inactive; TLR9-MyD88 block: inactive; NOD2 RIPK2 PPI: inactive; Exocytosis inh: inactive
